# High-throughput results (PubChem BioAssay)
# MITF TRPM1 inh: reduces MITF-dependent TRPM1 promoter luciferase signal; SK-MEL-5 TRPM1 promoter luciferase, 24 h; inhibition, % at 12.5 µM; 330,000 tested, 0.83% active; AID 488899;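 active = mean inhibition across replicates of 60% or more, whatever share of single replicates reaches that level; inconclusive = some that reach 60%, reason not given; inactive = mean inhibition across replicates below 60%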
# LMP1 NFkB inh: reduces LMP1-driven NF-kappaB luciferase signal | LMP1-induced NF-kappaB luciferase reporter cells, luminescence | inhibition, % at 12.5 µM | 350,000 tested, 0.69% active | AID 504558; in the data active = inhibition above about 41%; inconclusive = no clear call, values can overlap the other calls
# Jurkat NFkB inh: lowers PMA/ionomycin-induced NF-kB signal in Jurkat cells; PMA/ionomycin-induced NF-kB luciferase reporter, luminescence; inhibition, % at 4 µM; 330,000 tested, 0.53% active; AID 435003; in the data active = inhibition above about 50%
# Gli-Sufu antag: Gli-Sufu pathway antagonism. inhibition, % at 5 µM. 340,000 tested, 0.74% active. Sufu-KO-LIGHT fibroblasts, Gli luciferase reporter luminescence. AID 588413;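 active = inhibition above about 55%, limit read from the data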
# Shn3 inh set2: inhibitors of Schnurri-3 3'UTR reporter in osteoblasts | Clone20 osteoblast Shn3 3'UTR firefly luciferase, 24 h | inhibition, % at 12.5 µM | 360,000 tested, 0.52% active | AID 588674;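 active = mean inhibition of at least 75% with every replicate also reaching 75%; inconclusive = mean inhibition at least 75% but some replicate below; inactive = mean inhibition below 75%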
# 697 NFkB inh: lowers PMA/ionomycin-induced NF-kB signal in 697 B cells. 697 B-cell NF-kB luciferase reporter, 16 h. inhibition, % at 4 µM. 330,000 tested, 0.33% active. AID 435022; in the data active = inhibition above about 35%
# Hits are given with their value; n = inactive; u = inconclusive; x = not tested or not shown. A selection: hits, their analogues and other compounds. The true share with any hit is near 2.3%.
SMILES,MITF TRPM1 inh,LMP1 NFkB inh,Jurkat NFkB inh,Gli-Sufu antag,Shn3 inh set2,697 NFkB inh
COC(=O)C1=C(C)N(Cc2ccccc2)C(=NCc2ccccc2)N[C@H]1c1cccc(C(F)(F)F)c1,89,n,n,n,n,n
COc1cc(/C=N/NS(=O)(=O)c2ccc3ccccc3c2)ccc1OCc1ccc(C(=O)O)cc1,64,67,n,n,n,n
COc1cccc(/C=N/Nc2ccc([N+](=O)[O-])cn2)c1O,n,52,n,n,n,n
Cc1ccccc1N1CCN(C2CCCN(C(=O)c3cc(C(C)C)[nH]n3)C2)CC1 (configuration not stated),n,n,n,n,n,n
Cc1ccc([C@H]2C[C@H](O)[C@@H](n3cc(C4CC4)nn3)CN2CC2CCCCC2)cc1,x,n,x,x,n,x
O=C(O)c1ccc(C(=O)O)c(C(=O)c2ccc(NC(=O)c3ccccc3)cc2)c1,n,59.7,n,n,n,n
CCOc1cccc(CNc2nnnn2C)c1,n,79.1,n,n,n,n
CCc1ccc(-c2nc(CN3CCC(C(=O)NCc4ccc(F)cc4)CC3)c(C)o2)cc1,n,n,n,93.1,n,n
O=C(NCc1ccc2c(c1)OCO2)c1nc(S(=O)(=O)Cc2ccccc2)ncc1Cl,n,n,n,n,94,n
O=C(COc1ccc2ccccc2c1)NCCNC(=O)COc1ccc2ccccc2c1,n,53.7,n,n,n,n
Cc1ccc(-c2csc(N3CCN(CCCn4c(-c5ccncc5)nc5ccccc54)CC3)n2)cc1,67.2,n,n,n,n,n
Cn1c2ccccc2c(=O)c2c(=O)n(C3CCCCC3)c(-c3ccco3)nc21,70,n,n,n,n,n
CC(C)COc1cccc(C(=O)Nc2ccc(S(=O)(=O)N3CCOCC3)cc2)c1,n,n,n,n,n,n
O=C(c1ccc(=O)[nH]n1)N1CCN(S(=O)(=O)c2cccc(F)c2)CC1,n,n,n,n,n,n
CC1Sc2ccc(S(=O)(=O)N3CCC(C(=O)Nc4ccc(Cl)cc4)CC3)cc2NC1=O (configuration not stated),n,n,n,69,89,n
CC(C)(CC(=O)O)CC(=O)Nc1ccc(Oc2ccc(C(C)(C)C)cc2)nc1,x,x,n,n,x,n
CC(C)(C)OC(=O)C[C@@H]1C/C=C\C[C@H](CC(=O)N(CCO)Cc2ccccc2)C(=O)N[C@H](C(C)(C)C)COC1=O,n,n,n,n,n,n
Cc1nc2nc(-c3ccccc3)nn2c(C)c1C,n,n,n,n,n,n
CC(=O)c1ccc(S(=O)(=O)Nc2ccc(-n3c(C)nc4ccccc4c3=O)cc2)cc1,n,n,n,n,n,n
Cc1cccc(C(=S)N2CCOCC2)n1,n,n,n,n,n,n
CCCCCc1cc(=O)oc2c(C(CCN3CCCCC3)c3ccc4c(c3)OCO4)c(OC)cc(OC)c12 (configuration not stated),84,n,n,n,n,n
OC(c1ccccc1)C(O)C(c1ccccc1)N1CCCCC1 (configuration not stated),n,n,x,n,92,x
Cc1cc(C(=O)COC(=O)C2=COCCO2)c(C)n1-c1ccccc1,80.8,72.4,n,n,n,n
CCOC(=O)c1cnc(-n2nc(C)cc2C)nc1NNc1nc(-c2ccccc2)cc(-c2ccccc2)n1,61.7,75.5,n,n,92.4,n
COc1ccc(C(CCN2CCOCC2)c2c(OC)cc(OC)c3c(-c4ccccc4)cc(=O)oc23)cc1 (configuration not stated),n,n,x,n,n,n
SMILES,MITF TRPM1 inh,LMP1 NFkB inh,Jurkat NFkB inh,Gli-Sufu antag,Shn3 inh set2,697 NFkB inh
COc1cc(N(C)C)ccc1C=c1c2ccccc2n2c1cc(-c1ccccc1)[n+]2C,110.5,n,x,90.7,94.6,x
COc1ccc(Br)c(C(=O)Nc2nc3ccccc3[nH]2)c1,n,n,n,n,n,n
Cn1c(CSc2nc3ccccc3n2C)nc2ccccc21,n,n,n,n,n,n
CC(C)(NC(=O)N1CCOCC1)c1cccc(C(C)(C)NC(=O)N2CCOCC2)c1,n,n,n,n,n,n
O=C(Nc1ccc2[nH]c(=O)[nH]c2c1)c1ccc(Br)o1,n,n,n,n,n,n
O=C(Nc1ccc2nc(-c3cccs3)[nH]c2c1)c1cccs1,n,n,n,n,n,n
C=C1CCC[C@]2(C)C[C@H]3OC(=O)C(CN4CCCCC4CO)[C@H]3CC12 (some centres not stated),78.8,90.6,n,n,n,n
Cc1ccc(S(=O)(=O)Nc2c3ccccc3nc(=O)n2-c2ccccc2)cc1,n,n,n,n,n,n
CCN(CC)C(=O)CSc1nc2ccccc2c(=O)n1CCC(=O)NCc1ccc(F)cc1,n,n,n,n,n,n
CCCCNC1=CC(=O)C(=O)c2ccccc21,93.7,n,n,n,n,n
O=C(CSc1nc2cc(Cl)ccc2s1)N1CCN(C(=O)c2ccco2)CC1,n,n,n,n,n,n
O=C(O)c1ccc(Nc2ccc3nonc3c2[N+](=O)[O-])cc1,n,n,n,n,n,n
Cc1ccc(C(=O)n2c(N)nc3ccccc32)cc1,66.6,64.7,n,n,n,n
CSc1nc2c(cc1C#N)CCC2,n,n,n,n,n,n
CCn1c(=O)c(C(=O)Nc2ccsc2C(=O)OC)c(O)c2ccccc21,x,x,n,x,x,n
C/C(=N\Nc1ncnc2sc(C)c(C)c12)c1ccccn1,67,84,n,94,89,n
Cc1nc(C(=O)N2CCC(C)(C(=O)NS(=O)(=O)C3CC3)C2)c(C)o1 (configuration not stated),x,x,x,x,n,x
O=c1[nH]c(Sc2ccc([N+](=O)[O-])cc2[N+](=O)[O-])nc2ccccc12,n,n,n,n,n,n
COc1ccc(C2c3ccc4ccccc4c3Oc3ncn(CCN4CCOCC4)c(=N)c32)cc1 (configuration not stated),77.4,n,n,n,n,n
Nn1c(SCC(=O)Nc2ccccc2C(F)(F)F)nncc1=O,n,n,n,n,n,n
N#Cc1cccc(N2[C@@H](Cc3cc4ccccc4n3Cc3ccccc3)COC[C@H]2Cc2ccc3ccccc3c2)c1,x,n,x,x,n,x
C=CCOC(=O)C1=C(C)NC(=O)NC1c1ccc(N(C)C)cc1 (configuration not stated),n,n,n,n,n,n
CN(CC(=O)Nc1cccc(F)c1)CC(=O)N(C)CC(=O)Nc1ccccc1Br,n,73,n,n,n,n
CCOC(=O)C1(CCOc2ccccc2)CCN(Cc2ccccc2O)CC1,n,n,x,n,n,x
O=C1CC(SC(=NCc2ccc3c(c2)OCO3)Nc2ccccc2)C(=O)N1 (configuration not stated),n,55,n,n,n,n
Cc1ccc(Nc2nc(C)cs2)cc1,n,n,n,n,n,n
CCc1cc(C(=O)N/N=C/c2ccc(O)cc2O)c2ccccc2n1,68.4,n,n,n,93.3,n
O=C(CSc1c2c(nc3ccc(Cl)cc13)CCCC2)N1CCN(C(=O)c2ccco2)CC1,n,n,x,n,92.8,x
